{"source": "paper PMC7819943", "about": "“Rice protein-binding microarrays: a tool to detect cis-acting elements near promoter regions in rice”", "note": "Over roughly 68,000 sequences, “fluorescence intensity (a.u.)” has its median near 9,100; the highest 2% begin near 16,000. The list comes from a sample in which the highest values are over-represented; it also holds similar and randomly drawn sequences.", "data": [{"biological_target": "OsWRKY34 (Oryza sativa, UniProt Q0JBA9 1-250)", "sequence (Q0JBA9 entry or part of it)": "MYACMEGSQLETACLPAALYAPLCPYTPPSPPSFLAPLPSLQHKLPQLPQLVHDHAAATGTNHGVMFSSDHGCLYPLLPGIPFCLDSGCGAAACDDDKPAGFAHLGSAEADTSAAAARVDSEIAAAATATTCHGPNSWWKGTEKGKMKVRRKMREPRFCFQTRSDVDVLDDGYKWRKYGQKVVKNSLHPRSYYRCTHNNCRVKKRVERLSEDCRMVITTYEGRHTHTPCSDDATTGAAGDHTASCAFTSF", "assay": "protein-binding microarray (RPBM); PBS, 2% BSA, 51.3 ng/ul salmon testes DNA, 50 uM zinc acetate, 200 nM TF, 25 C, 1 h; high values mean tight binding", "conditions": "protein: recombinant; tags: N-terminal polyhistidine and DsRed monomer fusion (pET32a); label: CyDye5-dUTP incorporated in the synthesized complementary strand; 3' TTTTT single-stranded linker to array surface; dsDNA, one strand shown", "in_short": "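Ni–NTA purification followed expression in E. coli BL21-CodonPlus of transcription factors fused N-terminally to a polyhistidine tag and DsRed. At 200 nM in PBS with 2% BSA, salmon testes DNA and 50 µM zinc acetate, the protein was incubated for 1 h at 25 °C with a custom Agilent array that had been primer-extended with Cy5-dUTP and blocked with 2% BSA. After washing, the array was read on an Axon 4000B scanner. The binding signal is per-feature fluorescence intensity in arbitrary units.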", "values": [{"sequence": "GGGTGTTATGAGTTGTGTTTGCTGTAGCTTGTCAGCTGTTCGGAGTCACCTAGTGCAG", "binding signal": "10600 fluorescence intensity (a.u.)"}, {"sequence": "TGTAAGTCATTCCACCATTTCCCACATTCATATTGATGCCCGGAGTCACCTAGTGCAG", "binding signal": "8890 fluorescence intensity (a.u.)"}, {"sequence": "TCGCTTTTTACTTTTTATTTTTTTACACATCCGACTCAAACGGAGTCACCTAGTGCAG", "binding signal": "8260 fluorescence intensity (a.u.)"}, {"sequence": "TGTGGGTTGGAGGGAGGAGGGGATTGAAGGGTTGTTAATTCGGAGTCACCTAGTGCAG", "binding signal": "14900 fluorescence intensity (a.u.)"}, {"sequence": "GACCGCCGCCGCTTGAGCTGACCTGACCCCGAGCCGAGCCCGGAGTCACCTAGTGCAG", "binding signal": "8250 fluorescence intensity (a.u.)"}, {"sequence": "AATGTTTGACACCGTTGACTTTTTAACACATGTTTGACCGCGGAGTCACCTAGTGCAG", "binding signal": "39300 fluorescence intensity (a.u.)"}, {"sequence": "TGTGTGAGATTTTTGCATGTTTTTGTTGTGTTTGTTCATACGGAGTCACCTAGTGCAG", "binding signal": "8580 fluorescence intensity (a.u.)"}, {"sequence": "TAAGGTTTCTTCTGGGATCATTACATATACCTATATGGTTCGGAGTCACCTAGTGCAG", "binding signal": "8100 fluorescence intensity (a.u.)"}, {"sequence": "AATCGATTCTCCACTACTCTCTCGTCATTGTTCCCATGTTCGGAGTCACCTAGTGCAG", "binding signal": "20100 fluorescence intensity (a.u.)"}, {"sequence": "TCCTTCTGTCACCATTCGATTCCCAAACTCTCGCCGCCGCCGGAGTCACCTAGTGCAG", "binding signal": "9140 fluorescence intensity (a.u.)"}, {"sequence": "CTATGTTCATCCTCGTGTCATATTGTGTTCATCTTCATACCGGAGTCACCTAGTGCAG", "binding signal": "11600 fluorescence intensity (a.u.)"}, {"sequence": "CTCGTTTACCTTACTCTCGCTTAGTTCGTTGAGGCATTTCCGGAGTCACCTAGTGCAG", "binding signal": "14900 fluorescence intensity (a.u.)"}, {"sequence": "TGTACTGTAGGGGTGGGATTGTGATTGGAAAATGAATGAACGGAGTCACCTAGTGCAG", "binding signal": "18600 fluorescence intensity (a.u.)"}, {"sequence": "TCTTTGCAGGTCACTTCCGGGTGCTTCACATTCCGGTTAACGGAGTCACCTAGTGCAG", "binding signal": "8890 fluorescence intensity (a.u.)"}, {"sequence": "GAAAGATGATTTGGCAAGTAAATAAATAAGAAAAGAGAAGCGGAGTCACCTAGTGCAG", "binding signal": "62600 fluorescence intensity (a.u.)"}, {"sequence": "CATATTATAAGTCGTTTTGACTTTTTTTTCTTAGTCAATCCGGAGTCACCTAGTGCAG", "binding signal": "12100 fluorescence intensity (a.u.)"}, {"sequence": "CTGGTAGGATTGCTGCTTGCTTTGCCTTCACGTCATTATCCGGAGTCACCTAGTGCAG", "binding signal": "11200 fluorescence intensity (a.u.)"}, {"sequence": "AATTCAACGCACGTCTCTTGTCCTGCACTTCTGCTATGCCCGGAGTCACCTAGTGCAG", "binding signal": "11000 fluorescence intensity (a.u.)"}, {"sequence": "CTTTTGCAACTCAAGCTACTATATCTATGATGGCATCTGACGGAGTCACCTAGTGCAG", "binding signal": "8400 fluorescence intensity (a.u.)"}, {"sequence": "AGTGTTCTAGACTTACGGGTTACGGTTTTTTTTGTTAGAGCGGAGTCACCTAGTGCAG", "binding signal": "8090 fluorescence intensity (a.u.)"}, {"sequence": "CGCACCGTCGACTAGTCCCGTCCCGTCGCGCCGTTGCCTTCGGAGTCACCTAGTGCAG", "binding signal": "8590 fluorescence intensity (a.u.)"}, {"sequence": "TCATATGGGTTGGTGTATGTGTATTGTGAGTCTGTGTTTGCGGAGTCACCTAGTGCAG", "binding signal": "8300 fluorescence intensity (a.u.)"}, {"sequence": "AGGTGGTGTTTGGTTGGAGGGGCTAAAGTGGGGCTAAACTCGGAGTCACCTAGTGCAG", "binding signal": "20000 fluorescence intensity (a.u.)"}, {"sequence": "CCACGCTATCCCATGCGATTCGAGAAGGTTCCACACACACCGGAGTCACCTAGTGCAG", "binding signal": "8430 fluorescence intensity (a.u.)"}, {"sequence": "CATCTCCGCCGGCCGCCGTCCTCGCCATCTTCGCCGTCCTCGGAGTCACCTAGTGCAG", "binding signal": "12600 fluorescence intensity (a.u.)"}, {"sequence": "GTTATCAGCTTTTCTTTTTTTTTTGAAATTTCAGATTATTCGGAGTCACCTAGTGCAG", "binding signal": "8980 fluorescence intensity (a.u.)"}, {"sequence": "TCCTTTCCTACATGTCGCCTTTGCCGTCGCCTCAACCACACGGAGTCACCTAGTGCAG", "binding signal": "14200 fluorescence intensity (a.u.)"}, {"sequence": "ACACTTTGATCCCGATCGATGGCGCCATCCACTAATTGATCGGAGTCACCTAGTGCAG", "binding signal": "10700 fluorescence intensity (a.u.)"}, {"sequence": "GGTGGTTGGCGCGCGTTTTCTTGTGTGGTTTTTTGTGTCGCGGAGTCACCTAGTGCAG", "binding signal": "14200 fluorescence intensity (a.u.)"}, {"sequence": "ACCCCACCTGTCAGACAACCCCACCGCCGCTTCGCTTCACCGGAGTCACCTAGTGCAG", "binding signal": "17300 fluorescence intensity (a.u.)"}, {"sequence": "CACTAAGTCCGTTCCCATGCCCATTTCTCCCTGCATATTACGGAGTCACCTAGTGCAG", "binding signal": "9680 fluorescence intensity (a.u.)"}, {"sequence": "TGGCTGAGCTTCTTTGCGTGTTCTTGTTTGGGTTTTGGGGCGGAGTCACCTAGTGCAG", "binding signal": "18700 fluorescence intensity (a.u.)"}, {"sequence": "TTTCCGTTCCTTTCTTTCCTTCTCGCGTTTGCGTGGTGGGCGGAGTCACCTAGTGCAG", "binding signal": "10500 fluorescence intensity (a.u.)"}, {"sequence": "ACGCCGTTGACTTTTTTAAACATGTTTAACCGTTCATCTTCGGAGTCACCTAGTGCAG", "binding signal": "47400 fluorescence intensity (a.u.)"}, {"sequence": "CCGAATCCGGCCACCCCGCCGCCTCCACGCGCATCACCGCCGGAGTCACCTAGTGCAG", "binding signal": "11100 fluorescence intensity (a.u.)"}, {"sequence": "CGCTGTTTTTTTTTTATTTTGACGGGTAGTAGAGGCCGCGCGGAGTCACCTAGTGCAG", "binding signal": "9990 fluorescence intensity (a.u.)"}, {"sequence": "GGGGTCGGGGTGGGAGAGGGAGGCTACACTACAGCAGCAGCGGAGTCACCTAGTGCAG", "binding signal": "11100 fluorescence intensity (a.u.)"}, {"sequence": "GACCTACGTCACCACCTTGCATGTCCCACGCGGAGCTCCACGGAGTCACCTAGTGCAG", "binding signal": "9230 fluorescence intensity (a.u.)"}, {"sequence": "CCTCATCCCGTCCAGCGTTCACCCGACGTCGCCCGTCGCACGGAGTCACCTAGTGCAG", "binding signal": "10500 fluorescence intensity (a.u.)"}, {"sequence": "AACCCTCATCTACTTCTGGCCCTCTAAGAGTTCTCCACTACGGAGTCACCTAGTGCAG", "binding signal": "8400 fluorescence intensity (a.u.)"}, {"sequence": "ACTGTCCACTCACTTTTTCTTCACCCAGGAGACGAAATTTCGGAGTCACCTAGTGCAG", "binding signal": "11200 fluorescence intensity (a.u.)"}, {"sequence": "TATTTCGATTTGATGGCTTCCTGTTGCTTTTCCTGTTAATCGGAGTCACCTAGTGCAG", "binding signal": "14000 fluorescence intensity (a.u.)"}]}]}
